Source: PubChem BioAssay (NCI)
Values joined by “and” are separate entries in the source; they are usually repeats but may differ in a detail not shown here. Equal values may be shown once. The panel holds about 83,000 compounds, 20% with a hit somewhere; the sample as a whole holds those more often.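 Results are percent growth after 48 hours of single-concentration exposure. 100 means growth as in untreated cells, lower positive values show inhibition; negative values down to -100 show cell death.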 A number with no mark means an inactive call. Active and inactive are the calls of the source. Rule for the calls: active = growth percent below 10; inactive = the rest.

These compounds were tested on HL-60(TB) leukemia (assay: NCI-60 one-dose screen, 48 h (100 = growth as untreated, 0 = no growth, -100 = all killed)). Conditions: 10 µM unless noted.
For `O=C(OCC1CCCO1)c1ccc([N+](=O)[O-])cc1` (centres undefined), the growth was 102%.
Work on `CCN(CC)c1ccc(\C=N/N=C(N)/C(N)=N\N=C/c2ccc(N(CC)CC)cc2)cc1` yielded a growth of 112%.
In the case of `COc1cccc(C2C(C#N)=C(N)Oc3cc(N)ccc32)c1` (centres undefined), the growth was -19% (active).
Work on `O=[N+]([O-])c1ccc(Cl)c(S(=O)(=O)O)c1` yielded a growth of 96.4%.
With `COc1cc2oc(-c3cccc(NC(=O)c4ccccc4)c3)cc(=O)c2c(OC)c1OC` the growth was 60.5%.
`CCN(CC)C(Cl)=Nc1ccc(Cl)cc1` showed a growth of 99.3%.
Compound `Cc1cs/c(=N\NC(=O)c2cc(-c3cc4ccccc4o3)nn2-c2ccccc2)n1-c1ccccc1` has a growth of 109%.
For `CCCCN[C@H]1CC[C@@]2(C)[C@@H](CC[C@@]3(C)[C@H]2[C@H](O)C[C@H]2/C(=C(\CCC=C(C)C)C(=O)OC)[C@@H](OC(C)=O)C[C@@]23C)[C@@H]1C`, the growth was 0.474% (active).
In the case of `CCc1c(C)c2cc(-n3c(-c4ccc(OC)cc4)csc3=N)c(O)c(C)c2oc1=O`, the growth was -28.2% (active).
In the case of `COc1c(NC=O)c2c(c([N+](=O)[O-])c1OC)C(=O)OC2`, the growth was 98% and 90.7%.
In the case of `COc1ccc(CNC(=O)[C@H](O)[C@@H](N)Cc2ccccc2)cc1`, the growth was 102%.
Work on `c1ccc2cc3nc4cc5ccccc5cc4nc3cc2c1` yielded a growth of 90.5%.
`CCOC(=O)[C@]1(Br)CC[C@@]1(Br)C(=O)OCC` gave a growth of 47.7%.
With `Cc1ccc(NC(=O)Cn2cc(CN3CCN(c4ccnc5cc(Cl)ccc45)CC3)nn2)cc1` the growth was 87%.
